FMDV inh = High Throughput Screening for Foot and Mouth Disease Virus Antivirals | Potency, µM (doses to about 57.9 µM), inactives show at the top dose activity change, negative = inhibition, usual class: inhibitors | AID 1159524, 2015 | 410,000 tested, 1.2% active | FMDV antiviral cell-based qHTS; calls by dose curve; tested in HEK293T cells; further: read-out not given here; nearly all actives have a fitted effect of over 45% in size
Giardia FBPA inh = qHTS Assay for Inhibitors of Fructose-1,6-bisphosphate Aldolase from Giardia Lamblia. purified Giardia FBPA. A8B2U2. Potency, µM (titrated, usually from 59.6 µM), inactives show top-dose activity, negative = inhibition, most hits filed as inhibitors. 290,000 tested, 0.71% active. AID 2451, 2010; active means well fitted inhibition curve with a large enough effect; inconclusive means small, poorly fitted or top-dose-only effect, or effect the other way; further: nearly all actives have a fitted effect of over 55% in size
Target sequence (A8B2U2 whole entry, looked up): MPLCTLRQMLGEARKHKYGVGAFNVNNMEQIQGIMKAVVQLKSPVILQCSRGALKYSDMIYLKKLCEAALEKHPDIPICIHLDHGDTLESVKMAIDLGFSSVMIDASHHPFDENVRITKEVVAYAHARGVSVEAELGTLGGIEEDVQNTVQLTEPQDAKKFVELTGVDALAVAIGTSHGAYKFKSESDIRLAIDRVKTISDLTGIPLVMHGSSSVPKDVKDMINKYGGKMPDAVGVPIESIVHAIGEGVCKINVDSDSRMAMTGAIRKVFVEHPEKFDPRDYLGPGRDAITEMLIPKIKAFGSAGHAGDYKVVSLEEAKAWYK
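40 nM FBPA preincubated 10 min at RT with compound (up to 57.5 uM final), then substrate plus GAPDH/TPI/NAD/arsenate coupling and diaphorase/resazurin added. Fluorescence read after 20 min at RT, 525/598 nm.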
Vaccinia Venus = qHTS for Stage-Specific Inhibitors of Vaccinia Orthopoxvirus: Venus Reporter Primary qHTS. Vaccinia virus Venus reporter expression, fluorescence. Potency, µM (doses to about 36.5 µM), for the others: at the top dose activity change, negative = inhibition, usual class: inhibitors. 330,000 tested, 0.46% active; calls by dose curve; tested in A549 cells; further: nearly all actives have a fitted effect of over 30% in size
Vaccinia mCherry = qHTS for Stage-Specific Inhibitors of Vaccinia Orthopoxvirus: mCherry Reporter Primary qHTS | Vaccinia virus mCherry reporter infection, fluorescence | Potency, µM (doses to about 36.5 µM), for the others: at the top dose activity change, negative = inhibition, hits mostly inhibitors | 310,000 tested, 0.63% active | AID 720579, 2013; calls by dose curve; tested in A549 cells; further: nearly all actives have a fitted effect of over 35% in size
* hit, by the source's call; i = inactive; ? = inconclusive; / = no result shown; ! = a repeat was not active; [ ] = another dose, or the depositor's remark. Shown are actives, neighbours in structure and some others; about 2.2% of the full set was active somewhere. On the % scale 0 is the no-effect control and ±100 the full control effect; potency means the concentration at half of the fitted maximal effect.

SMILES	FMDV inh	Giardia FBPA inh	Vaccinia Venus	Vaccinia mCherry
COc1nnc(-c2ccc(N3CCCCC3)c(NC(C)=O)c2)c2ccccc12	-20%	1%	/	/
C/C(=C\c1ccccc1)C(=O)N1CCN(Cc2ccc3c(c2)OCO3)CC1	-16%	5%	/	/
O=C(NC1CCCCC1)C(c1cccnc1)N(C(=O)CCl)c1cccc(Cl)c1 (stereo not drawn)	7.9µM*	0%	?	?
CC(C)(C)c1ccc(CC(=O)N2CCC2(C)C(=O)Nc2cnc3ccccc3c2)cc1 (stereo not drawn)	20µM*	/	-10%	11%
COc1ccc(-n2c(CNC(=O)c3ccc(OC)cc3OC)nnc2SC)cc1	8%	/	-1%	-7%
COC(=O)CN1C(=O)C(O)(CC(=O)c2ccc(Cl)cc2)c2ccccc21 (stereo not drawn)	-9%	3%	7%	8%
CN(C)c1c(Br)cc(C=O)cc1Br	/	/	4%	44%
CNC(=S)N/N=C/c1ccc(-c2ccc(Cl)c([N+](=O)[O-])c2)o1	-20%	-2%	-4%	-18%
c1ccc(CNc2nc(CN3CCOCC3)nc3scc(-c4ccccc4)c23)cc1	-3%	4%	7%	-13%
C#CCOCCOCCOCCNc1nc(N2CCN(C(=O)CCCCCCCCCCNC(=O)[C@H](CO)n3cc(CCCSC)nn3)CC2)nc(N2CCN(C(=O)CCCCCCCCCCNC(=O)[C@H](CCCCN)n3cc(CCO)nn3)CC2)n1	-11%	/	?	i
Cc1ccc(S(=O)(=O)N2CCN(Cc3nnc(-c4c(-c5ccccc5)noc4C)o3)CC2)cc1	40µM*	/	-4%	i
CC(C)C(CCNC1CCN(C)CC1)c1ccc(Cl)cc1 (stereo not drawn)	0%	?	/	/
CC(C)(C)NC(=O)[C@H]1CN(Cc2cccnc2)CCN1C[C@@H](O)C[C@@H](Cc1ccccc1)C(=O)N[C@H]1c2ccccc2C[C@H]1O	/	-8%	/	/
CCOC(=O)[C@]12Cc3cc(C)ccc3[C@H]1N(C)C(=O)c1cc(OC)ccc12	40µM*	/	?	?
COC(CN(C(=O)CCl)C(C(=O)NC1CCCCC1)c1ccccc1C)OC (stereo not drawn)	?	-5%	11µM*	13µM*
C[C@H](NC(=O)[C@@H](N)Cc1ccc(O)cc1)C(=O)NCC(=O)N[C@H]1CSSC[C@@H](C(=O)O)NC(=O)[C@H](CO)NC(=O)[C@H]([C@@H](C)O)NC(=O)[C@H](Cc2ccccc2)NC(=O)[C@H]([C@@H](C)O)NC(=O)[C@H](CCCCN)NC(=O)[C@@H](Cc2c[nH]c3ccccc23)NC(=O)[C@H](Cc2ccccc2)NC(=O)[C@H](Cc2ccccc2)NC(=O)[C@H](CC(N)=O)NC(=O)[C@H](CCCCN)NC1=O	/	0%	/	/
COc1ccc(CN2CCCC(n3cc(C(=O)N4CCCCC4)nn3)C2)c(OC)c1 (stereo not drawn)	-9%	/	9%	-10%
O=C1C(Cl)=C(Cl)C(=O)C(Cl)=C1Cl	-28%	0.56µM*	-7%	i
COc1nnc(-c2ccc(N3CCOCC3)c(NC(=O)C3CCCCC3)c2)c2ccccc12	?	-3%	0%	i
CCN(C(=O)Cn1c(=O)n(Cc2ccc3c(c2)OCO3)c(=O)c2ccc(C(=O)NC3CCCCC3)cc21)c1cccc(C)c1	-24%	/	-4%	3%
CCC1(c2cccc(Cl)c2)NC(=O)N(Cc2cc(C(=O)OC)c(C)o2)C1=O (stereo not drawn)	28µM*	17%	/	/
COC(=O)[C@@H]1[C@@H](C(=O)OC)C2(c3ccccc3-c3ccccc32)N(c2ccc(Cl)cc2)N1C#N	3.5µM*	-2%	?	?
CCc1ccc(C(=O)Cn2ncc(Cl)c(Cl)c2=O)cc1	?	3%	4%	/
COc1ccc2cc(CCNC(=O)c3cccc([N+](=O)[O-])c3)c(=O)[nH]c2c1	?	-3%	/	/
CCCOc1ccc(N2C(=O)CC(NCc3cccs3)C2=O)cc1 (stereo not drawn)	-9%	1%	11µM*	/
SMILES	FMDV inh	Giardia FBPA inh	Vaccinia Venus	Vaccinia mCherry
COC(=O)[C@@H]1N2C(=O)[C@@H](NC(=O)C(C)Oc3ccccc3)[C@H]2SC1(C)C (stereo partly drawn)	/	/	-14%	i
CCN1CCN(Cc2ccc(NC(=O)c3cc(NC(=O)c4cc5cccc(OC)c5o4)cc(OC)c3)cc2C(F)(F)F)CC1	40µM*!	-7%	13µM*!	?
Cc1cc2c(C(C)C)c(O)c(O)c(C=O)c2c(O)c1-c1c(C)cc2c(C(C)C)c(O)c(O)c(C=O)c2c1O	?	?	4µM*	4.5µM*
COc1ccc2[nH]c(C)c(CCNC(=S)Nc3cccc(C)c3)c2c1	7%	-2%	?	?
CN(C)C1CCc2[nH]c3ccc(NC(=O)c4ccc(F)cc4)cc3c2C1 (stereo not drawn)	-3%	-7%	/	/
COC(=O)C[C@]1(C(=O)OC)CN(C#N)N(c2ccc(Cl)cc2)C12c1ccccc1-c1ccccc12	4.5µM*	0%	?	11µM*
C[C@@H]1[C@@H](Sc2ccccc2)CC(=O)O[C@@H]1c1ccc(-c2ccccc2)cc1	0%	1%	2.5µM*	?
COc1ccc(C(C(=O)NC2CCCCC2)N(C(=O)CCl)c2ccc(Cl)cc2)cc1 (stereo not drawn)	16µM*	3%	-26%	-10%
CCN(CC)CCCNc1nc2ccccc2c2[nH]c3ccc(OC)cc3c12	-6%	/	10µM*	?
Cc1cc(C)nc(NC(=S)NC(=O)c2ccccc2)n1	20%	?	-4%	-9%
COCCn1c(-c2cccs2)csc1=Nc1cccnc1	22µM*	?	-20%	i
Nc1ncnc2c1[nH]c(=S)n2C1OC(CO)C(O)C1O (stereo not drawn)	/	/	7%	34%
Nc1ncnc2c1ncn2[C@@H]1O[C@H](COP(=O)(O)OP(=O)(O)O)[C@@H](O)[C@H]1O	23%	1%	5%	-10%
C[C@H](NC(=O)[C@@H](Cc1c[nH]c2ccccc12)NC(=O)[C@@H](N)Cc1cnc[nH]1)C(=O)N[C@@H](Cc1c[nH]c2ccccc12)C(=O)N[C@H](Cc1ccccc1)C(=O)N[C@@H](CCCCN)C(N)=O	/	7%	/	/
CCc1cccc(C)c1NC(=S)NCCc1c(C)[nH]c2ccc(C)cc12	18%	-2%	?	18µM*
Cc1nc2ccc(C(=O)NCC3CCC4(CCN(Cc5cccnc5)CC4)O3)cc2nc1C (stereo not drawn)	-8%	/	4%	-11%
CC(=O)OC1CC2C(C)(C)C(=O)C=C[C@]2(C)C2CC[C@]3(C)C(=CC(=O)OC3c3ccoc3)[C@]12C (stereo partly drawn)	25µM*	1%	?	-24%
CCOC(=O)[C@]12Cc3c(cc(OC)c(OC)c3OC)[C@H]1N(C(C)C)C(=O)c1cc(OC)ccc12	14µM*	/	?	?
C=CCn1c(Cc2ccccc2)nc2c(cnn2-c2ccccc2)c1=O	28µM*	13%	-27%	?
O=C(O)c1ccccc1OS(=O)(=O)O	/	1%	/	/
CC(C)(CNC(=O)c1cnn(-c2nccc(-c3ccccc3F)n2)c1C1CC1)N1CCOCC1	-2%	/	-15%	-20%
Clc1ccc(CNc2nc(CN3CCOCC3)nc3scc(-c4ccccc4)c23)cc1	14µM*	1%	?	?
COP(=S)(OC)Oc1ccc([N+](=O)[O-])cc1	22µM*	0%	?	?
CN1CCN(CC(=O)Nc2ccccc2C(F)(F)F)CC1	-13%	?	/	/
S=C(NCCCc1cnc[nH]1)NCCCN(CCc1ccccc1)c1ccc(Br)cn1	/	/	-20%	-12%
